The entries come from a sample that favours hits as a whole.
LmPK inh – blocks Leishmania mexicana pyruvate kinase activity; Q27686; purified LmPK, Kinase-Glo ATP luminescence, 1 h; Potency, µM (series often up to 57.5 µM), for inactives: at the top dose activity change, negative = inhibition, hits mostly inhibitors; 290,000 compounds, 0.37% hits; AID 1721; note: potency is the fitted concentration of half-maximal effect; % is set by controls: 0 for no effect and ±100 for the full control effect
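In 50 mM imidazole pH 7.2 with 7 mM MgCl2, LmPK (0.1 nM) turned over PEP (0.5 mM) and ADP (0.1 mM) for 1 h at room temperature. Luciferase read-out of ATP.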
Sm TGR inh – blocks Schistosoma mansoni thioredoxin glutathione reductase; purified TGR, DTNB reduction, TNB absorbance 405 nm; Q962Y6; Potency, µM (top dose mostly 114 µM), for inactives: top-dose activity change, negative = inhibition, usual class: inhibitors; 360,000 compounds, 3% hits; note: potency is the fitted concentration of half-maximal effect; % is set by controls: 0 for no effect and ±100 for the full control effect; nearly all actives have a fitted effect of over 60% in size
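Kinetic colorimetric format: TGR-catalysed, NADPH-driven DTNB reduction monitored via TNB absorbance. Enzyme dispensed at 20 nM; compound exposure 15 min at room temperature before reaction start.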
Cycloheximide cs – counter-screen hit for Shiga toxin inhibitors, cycloheximide; cell reporter, cycloheximide protein synthesis inhibition counterscreen; max response, %; 300,000 compounds, 12% hits; in the data active = max response mostly above about 13%, no sharp cut-off; inactive = mostly below about 14%; note: read at 38.3 µM for the half of the compounds with a filed dose; 0% is about no effect
Shiga toxin inh – inhibitors of Shiga toxin in Vero cells | Vero cells, Shiga toxin protein synthesis inhibition reporter | inhibition, % at 38.7 µM | 290,000 compounds, 9.2% hits; in the data active = inhibition mostly above about 28%, no sharp cut-off; inactive = mostly below about 43%; note: 0% is about no effect
Tb PYK inh – inhibitors of Trypanosoma brucei pyruvate kinase. TbPYK enzyme, Kinase-Glo Plus ATP luminescence, 45 min. Q57TT1. Potency, µM (doses to about 76.8 µM), for inactives: top-dose activity, negative = inhibition, usual class: inhibitors. 410,000 compounds, 0.12% hits; note: potency is the fitted concentration of half-maximal effect; % is set by controls: 0 for no effect and ±100 for the full control effect; nearly all actives have a fitted effect of over 50% in size
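Activity of T. brucei pyruvate kinase was followed by Kinase-Glo Plus luminescence after the enzyme reacted 45 min at room temperature with 130 uM ADP (final) and substrate. Test compounds were added before ADP at multiple concentrations.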
Giardia FBPA inh – blocks Giardia fructose-bisphosphate aldolase activity; Potency, µM (series often up to 59.6 µM), for the others: at the highest dose activity, negative = inhibition, hits mostly inhibitors; 290,000 compounds, 0.71% hits; purified Giardia FBPA; note: potency is the fitted concentration of half-maximal effect; % is set by controls: 0 for no effect and ±100 for the full control effect; nearly all actives have a fitted effect of over 55% in size
Target sequence (A8B2U2 whole entry, looked up): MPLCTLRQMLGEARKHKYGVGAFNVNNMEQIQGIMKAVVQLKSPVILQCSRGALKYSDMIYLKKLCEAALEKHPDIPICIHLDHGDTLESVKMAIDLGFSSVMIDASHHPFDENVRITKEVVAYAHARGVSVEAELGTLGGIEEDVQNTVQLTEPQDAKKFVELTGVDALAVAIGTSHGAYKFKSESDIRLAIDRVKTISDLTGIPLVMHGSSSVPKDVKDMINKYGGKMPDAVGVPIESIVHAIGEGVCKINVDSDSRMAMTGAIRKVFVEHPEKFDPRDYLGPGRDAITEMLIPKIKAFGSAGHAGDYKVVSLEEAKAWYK
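40 nM FBPA preincubated 10 min at RT with compound (up to 57.5 uM final), then substrate plus GAPDH/TPI/NAD/arsenate coupling and diaphorase/resazurin added. Fluorescence read after 20 min at RT, 525/598 nm.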
* hit, by the source's call; u = inconclusive; x = no result shown; + = active, no number; [ ] = remark or other dose. Unless noted, calls come from the whole dose curve; as a rule, active = well fitted curve in the direction sought with a large enough effect; inconclusive = small, poorly fitted or top-dose-only effect, or another doubt; inactive = no such curve, though single readings can be large; an effect the other way counts as inactive or inconclusive.

SMILES	LmPK inh	Sm TGR inh	Cycloheximide cs	Shiga toxin inh	Tb PYK inh	Giardia FBPA inh
Cc1cc(C(=O)COC(=O)C2=COCCO2)c(C)n1-c1ccccc1	x	x	x	x	-8%	x
CC(=O)c1cnc2nc(SCc3cccc(C)c3)nn2c1C	3%	-13%	9.4*	9	8%	5%
Cc1ccc(Cn2cnc3nc4c(cc3c2=O)CC(C)CC4)cc1 (configuration not stated)	x	4%	x	x	-2%	x
N#C/C(=C/c1ccc(O)c(O)c1)c1nc2ccccc2[nH]1	1%	-15%	26*	77*	4%	u
O=C(N/N=C/c1cc(Cl)ccc1O)c1cccnc1	-3%	-2%	13*	25	2%	u
Oc1ccc(C=NN=Cc2ccco2)c(O)c1	x	x	x	x	-8%	x
Cc1cc(C)c(NC(=O)CSc2nnc(-c3ccncc3)n2Cc2ccco2)c(Cl)c1	0%	22µM*	3	-8	-2%	-22%
C/C(=N\NC(=O)c1c[nH]c2ccccc12)c1ccco1	-17%	2%	71*	61*	1%	-10%
CC1Cc2ccccc2N1C(=S)NC(=O)c1ccco1 (configuration not stated)	-5%	-16%	6	23	-9%	u
COc1cccc(OCc2nc3ncc(Br)cc3[nH]2)c1	6%	-26%	17*	31	13%	-12%
COc1ccccc1NC(=O)CCn1nc(-c2ccccc2)c2ccccc2c1=O	x	-5%	x	x	3%	x
Cc1cccc(CN2C(=O)N/C(=C/c3cc(C)n(-c4cc(C)ccn4)c3C)C2=O)c1	0%	-32%	-4	-10	-4%	-7%
Cc1ccc(-n2c(-c3ccccc3)n[nH]c2=S)c(C)c1	-1%	2%	-2	-2	11µM*	17%
O=C1CCCC2=C1C(c1cccc(O)c1)C1=C(N2)c2ccccc2C1=O (configuration not stated)	-19%	u	5	53	-3%	-11%
COc1ccc(CN2CCC(C(=O)Nc3ccc(Oc4cccnc4)cc3)CC2)c(C)c1C	1%	3%	-1	-1	-10%	x
CNC(=O)C(C)c1ncc(C(F)(F)F)cc1Cl (configuration not stated)	-2%	7%	-1	2	2%	3%
O=C(Cc1ccccc1)NCCSCc1ccccc1	-3%	0%	19*	26	-6%	4%
O=C(CSc1ccc(S(=O)(=O)N2CCCCC2)cn1)Nc1ccccc1Br	x	3%	x	x	-7%	x
COc1ccc(OC)c(S(=O)(=O)Nc2cccc3c(O)cccc23)c1	x	x	x	x	-7%	x
CCOC(=O)N1CCN(C(=O)CCc2ccccc2)CC1	-15%	9%	-1	14	3%	1%
COc1ccc(/C=C/c2nc(S(=O)(=O)c3ccccc3)c(NCCCN(C)C)o2)cc1OC	-3%	u	5	9	8%	-13%
Cc1nc(C(F)(F)F)ccc1C(=O)Nc1ccccc1F	4%	3%	21	0	0%	0%
Cc1ccccc1CSc1ccc(-c2ccc3c(c2)OCO3)nn1	-1%	2%	49*	82*	1%	-1%
C(=N\Nc1nc2ccccc2[nH]1)/c1ccccc1	-16%	-4%[57.1 µM]	49*	76*	-6%	1%
Cc1[nH]c(=O)[nH]c(=O)c1/C=N/NC(=O)[C@H](C)N	-21%	50µM*	7	11	-4%	u
SMILES	LmPK inh	Sm TGR inh	Cycloheximide cs	Shiga toxin inh	Tb PYK inh	Giardia FBPA inh
CCOC(=O)C1(C)CCCN(C(=O)COc2ccccc2)C1 (configuration not stated)	x	x	x	x	-2%	x
O=C(N1CCCCC1)C1(S(=O)(=O)c2ccccc2)CC=CC1	2%	-21%	17*	10	-2%	3%
O=C(c1cnn(-c2nc3ccccc3s2)c1)c1ccccc1O	-7%	-17%	30*	47*	0%	-5%
CCC1(CC)NC(=O)N(CC(=O)NC(=O)NCc2ccccc2)C1=O	0%	22µM*	11	-5	-9%	2%
CC(C)(OC(=O)c1ccc(F)cc1)c1cc2ccccc2c(=O)o1	x	-25%	x	x	-4%	x
CC(C)Cn1[nH]c2c3c(ccc2c1=O)C(=O)c1ccccc1C3=O	-28%	6%	27*	61	-9%	u
O=C(Nc1cnn(Cc2ccc(Cl)cc2Cl)c1)c1noc2c1CCc1ccccc1-2	x	-1%	x	x	6%	x
CCCCN(C(=O)CNC(=O)c1cccs1)C(C(=O)NC1CCCC1)c1ccncc1 (configuration not stated)	-7%	3%	28*	46	-8%	u
C=CCn1c(C)cc(C(=O)CSc2nnc(NCc3ccccc3)s2)c1C	14%	-15%	46*	57	-26%	-4%
COc1ccccc1N=c1scc(-c2ccc(S(=O)(=O)N3CCCC3)cc2)n1C	x	-21%	x	x	-4%	x
CCOC(=O)C1CCCCN1C(=O)c1oc2c(Cl)cc(C)cc2c1C (configuration not stated)	9%	-23%	46*	118*	2%	-5%
CC1(C(=O)NCCc2c[nH]c3ccccc23)CCN1Cc1csc2ccccc12 (configuration not stated)	x	x	x	x	8%	x
COC(=O)c1cc(C#N)c(NCc2ccc(Cl)cc2Cl)nc1C	1%	-29%	-4	-9	4%	x
O=C1OCC2=C1C(c1cccc(Cl)c1)CC(=O)N2c1ccc(C(F)(F)F)cc1 (configuration not stated)	x	-1%	x	x	0%	x
O=c1c2ccccc2nc(COc2ccccc2)n1/N=C/c1ccc(O)c(O)c1	-1%	-6%	25*	19	-2%	-30%
O=C(CSc1nnc(NC(=O)c2ccccc2)s1)NCc1ccco1	-10%	-24%	40*	41*	1%	x
Cc1ccc(N=C2C(=O)Nc3ccccc32)cc1	-5%	-11%	-2	-3	7%	-12%
CCS(=O)(=O)c1nc(S(=O)(=O)c2ccc(C)cc2)c(NCc2ccccn2)s1	17%	1%	-3	-6	1%	-1%
CCc1[nH]c(=O)c(C#N)c2c1CCCC2	-12%	4%	10	-13	0%	-8%
N#Cc1c2ccc(OCC(N)=O)cc2n2ccccc12	-6%	-5%	-4	-13	1%	u
C/C(Nc1ccc(Cl)cc1)=C1/CCOC1=O	x	x	x	x	3%	x
Cc1ccc(N(C(=O)c2cccc(C)c2)S(=O)(=O)c2ccc(Cl)cc2)cc1	x	-1%	x	x	3%	x

Compound activity (PubChem BioAssay)
